Reference: PubChem BioAssay (Tox21)
Records with an inconclusive call do not appear. Values without a mark were called inactive. The call rests on the fitted dose curve; in most records, active means well fitted inhibition curve with a large enough effect in the repeat runs; inconclusive means weak or mixed curves, or effect the other way; inactive means no such curve, though single readings can be large or run the other way.

experiment: qHTS assay to identify small molecule antagonists of the retinoic acid receptor (RAR) signaling pathway (AID 1159552; further: nearly all actives have a fitted effect of over 50% in size); conditions: C3RL4 RARE luciferase reporter, retinol-stimulated, 6 h; series mostly up to 92.4 µM; activity, negative = inhibition: at the top concentration
Description: National Center for Advancing Translational Sciences [NCATS]
NIH Chemical Genomics Center [NCGC]
U.S. Environmental Protection Agency [EPA]
National Institutes of Environmental Health Sciences [NIEHS]
National Toxicology Program [NTP]
U.S. Food and Drug Administration [FDA]
All-trans Retinoic acid (atRA) is the potent natural metabolite of retinol and plays an important role in normal embryonic development and maintenance of cellular phenotype in adult animals. atRA is the activating ligand for the retinoic acid receptors (RARs) which form heterodimers with retinoid X receptors (RXRs) on the retinoic acid response element (RARE). Through activation of the RAR/RXRs nuclear receptors, atRA regulates the transcription of a large number of protein-coding genes and regulatory RNAs. Intracellular levels of atRA are controlled by the retinol signaling pathway (RSP) that regulates the biosynthesis and catabolism of atRA to maintain physiological levels. Chemicals that interfere with the RSP can cause abnormal intracellular levels of atRA and therefore are potential developmental toxicants. To assess compounds for the potential adverse effect on embryonic development through interfering with retinol signaling, a cell-based RARE luciferase reporter gene assay was used. C3RL4 cell line (OARSA/CFSAN/FDA, Laurel, MD) was used to screen Tox21 10K compound library for identifying inhibitors of the RSP.
Tox21 Assay Protocol Summary:
C3RL4 cells were seeded at 1,000/well in 4 uL of assay medium into white solid 1,536-well tissue culture plates (Greiner Bio-One North America Inc. Monroe, NC) using a Multidrop Combi (Thermo Scientific, Waltham, MA) dispenser. After incubation at 37 C and 5% CO2 for an overnight, 23 nL of compounds dissolved in DMSO, positive control or DMSO only were transferred by a Pintool station (Kalypsys, San Diego, CA). One ul of 1 uM (final concentration) of Retinol was added right after the compound addition by using a Flying Reagent Dispenser (FRD) (Aurora Discovery, San Diego, CA). After 6 hr incubation at 37 C and 5% CO2, 5 uL of Amplite Luciferase reagent (AAT Bioquest Inc. Sunnyvale, CA) was added to each assay plate using an FRD. Luminescence was quantified on a ViewLux plate reader (PerkinElmer, Waltham, MA) after 30 min incubation at room temperature.
On the % scale 0 is the no-effect control and ±100 the full control effect.

SMILES	activity, negative = inhibition
CCCC(=O)OCCC(C)CCC=C(C)C (stereo not given)	15.2%
O=C(O)CONC(=O)c1ccccc1	5.89%
c1ccc2cnccc2c1	-26.7%
O=C1CCC(=O)N1Cl	16.5%
CN(C)C(C)(C)CO	4.12%
Fc1ccccc1	-2.4%
CC1(C)Oc2ccc(C#N)cc2[C@@H](N2CCCC2=O)[C@@H]1O	-9.79% [at 42.5 µM]
OCC(O)CN1CCN(c2ccccc2)CC1 (stereo not given)	8.38% [at 42.5 µM]
CC(Oc1cc(Cl)ccc1Cl)C(=O)O (stereo not given)	4.29%
Cc1ncc([N+](=O)[O-])n1CC(C)O (stereo not given)	1.11% [at 42.5 µM]
NCc1ccc(S(N)(=O)=O)cc1	12.5% [at 42.5 µM]
CO[Si](CCCn1c(=O)n(CCC[Si](OC)(OC)OC)c(=O)n(CCC[Si](OC)(OC)OC)c1=O)(OC)OC	18.4% [at 42.5 µM]
CC(=O)c1cc(C)oc1C	46.2%
CC(=O)CCc1ccc(OC(C)=O)cc1	-2.79%
Cc1ccc(C(C)NC(=O)[C@@H](NC(=O)OC(C)C)C(C)C)cc1 (stereo not given in full)	13.9%
CCCC(CC)c1ccccc1 (stereo not given)	-6.56%
C/C=C(\C)C(=O)OCCc1ccccc1	101%
C=CCCCC	0.576%
CC(=O)C1C(=O)C=C(C)OC1=O (stereo not given)	10.4%
CCC(C)C(=O)OCCc1ccccc1 (stereo not given)	-3.5%

SMILES	activity, negative = inhibition
CCCCOCCOC(=O)COc1ccc(Cl)cc1Cl	26.9%
O=C[O][Al]([O]C=O)[O]C=O	-2.98%
CC(C)OC(=O)CCC(=O)OC(C)C	103%
CN(C)CCOC(=O)C(c1ccccc1)C1(O)CCCC1 (stereo not given)	-1.22% [at 42.5 µM]
OC[C@H]1O[C@@H](O[C@@H]2[C@@H](CO)O[C@](O)(CO)[C@H]2O)[C@H](O)[C@@H](O)[C@H]1O	-6.18% [at 42.5 µM]
C#CCN[C@@H]1CCc2ccccc21	-3.45% [at 42.5 µM]
CCCCCc1cccc(=O)o1	-2.54%
CC(C)C[C@@H]1[C@H](c2ccccc2)OC(=O)N1CCCN1CCCCCC1	-1.45% [at 42.5 µM]
Cc1ccc(C(=O)O)cc1[N+](=O)[O-]	-0.0231%
CC(C)OC(=O)OCOP(=O)(CO[C@H](C)Cn1cnc2c(N)ncnc21)OCOC(=O)OC(C)C	-7.61% [at 42.5 µM]
CC(C)NC(=O)c1ccc(C=O)cc1	117% [at 42.5 µM]
CCC(C)C(C)=O (stereo not given)	11.5%
O=C(CN1CCNCC1)NC1CCCCC1	10.5% [at 42.5 µM]
CC(S)C(C)S (stereo not given)	8.42%
Cc1c(C(=O)c2c[nH]n(C)c2=O)ccc(S(C)(=O)=O)c1C1=NOCC1	-0.451% [at 42.5 µM]
COc1cc2c(cc1OC)C(=O)C(CC1CCN(Cc3ccccc3)CC1)C2 (stereo not given)	51.4% [at 42.5 µM]
COc1ccc(CCO)cc1	2.58%
O/N=C/C=N/O	5.39%
C/C=C(\C)C(C)=O	10.9%
CCOc1ccccc1OCC1CNCCO1 (stereo not given)	6.73% [at 42.5 µM]
